Assay results reported in PubChem BioAssay AID720641 (ICCB-Longwood Screening Facility, Harvard Medical School, 2013).
About 900 (0.53%) of roughly 170,000 compounds were called active.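 Rule for the calls: active = relative growth at most 50% at the other temperature and 20+ points below 30 °C, or under 10% at both; inactive = the rest, inconclusive results apart.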 The list comes from a sample in which actives are over-represented; it also holds similar structures and randomly drawn compounds.

Experiment: Staphylococcus aureus RN4220 growth blockers – two temperatures, LtaS inhibitor project, primary screen (AID 720641)
Conditions: S. aureus RN4220 growth, OD600, 20 h, 42 °C, stronger effect = lower value

**Q.** With O=C(Oc1ccc2oc(=O)sc2c1)c1ccccc1 as the compound, how does the relative growth read?
**A.** Its relative growth is 92.5% (inactive).

**Q.** What about the relative growth (measured here: growth at 30 °C) of the same compound?
**A.** Its relative growth is 94%.

**Q.** Which results are given for O=C(Sc1cccs1)c1csc(C2COc3ccccc3O2)n1 (stereo unspecified)?
**A.** relative growth: 0.36% (active); relative growth (measured here: growth at 30 °C): -0.46%

**Q.** Which results are given for Cc1ccc(Nc2nc3ccccc3nc2-n2nc(C)cc2C)c(Cl)c1?
**A.** relative growth: 102% (inactive); relative growth (measured here: growth at 30 °C): 86.6%

**Q.** For COc1ccc(N=C2SCCCN2C(=O)C2CCCC2)cc1OC, which relative growth is on record?
**A.** Its relative growth is 94.4% (inactive).

**Q.** What about the relative growth (measured here: growth at 30 °C) of the same compound?
**A.** The relative growth was 86%.

**Q.** Which relative growth does the source give for Cc1c2cn[nH]c(=O)c2c(C)n1Cc1ccccc1 here?
**A.** Its relative growth is 88.3% (inactive).

**Q.** And the relative growth (measured here: growth at 30 °C)?
**A.** The relative growth was 75.2%.

**Q.** For NC(=O)C1CCN(C(=O)CSc2ccc3ccccc3c2)CC1, which relative growth is on record?
**A.** Its relative growth is 84.3% (inactive).

**Q.** What about the relative growth (measured here: growth at 30 °C) of the same compound?
**A.** The relative growth was 94.8%.

**Q.** Which results are given for Cc1nc2ccccc2nc(C)c1=NOCC(=O)Nc1ccc(S(=O)(=O)N2CCOCC2)cc1?
**A.** relative growth: 102% (inactive); relative growth (measured here: growth at 30 °C): 96.4%

**Q.** For O=C(Nc1ccncc1)c1cccc(COc2ccc3ccccc3c2)c1, which relative growth is on record?
**A.** Its relative growth is 1.11% (active).

**Q.** What about the relative growth (measured here: growth at 30 °C) of the same compound?
**A.** Its relative growth is 2.67%.

**Q.** For CN(C)[C@@H]1C(=O)C(C(N)=O)=C(O)[C@@]2(O)C(=O)C3=C(O)c4c(O)ccc(Cl)c4[C@@H](O)[C@H]3C[C@@H]12, which relative growth is on record?
**A.** The relative growth was -0.41% (active).

**Q.** And the relative growth (measured here: growth at 30 °C)?
**A.** The relative growth was -1%.

**Q.** For COc1cc(C2C(C(=O)Nc3ccccn3)=C(C)NC3=C2C(=O)CCC3)cc(OC)c1OC (stereo unspecified), which relative growth is on record?
**A.** Its relative growth is 98.5% (inactive).

**Q.** What about the relative growth (measured here: growth at 30 °C) of the same compound?
**A.** The relative growth was 93.4%.

**Q.** With CCOc1ccc(CNC(=O)c2ccc(CS(=O)c3ccccc3)o2)cc1 (stereo unspecified) as the compound, how does the relative growth read?
**A.** The relative growth was 101% (inactive).

**Q.** What about the relative growth (measured here: growth at 30 °C) of the same compound?
**A.** Its relative growth is 79.9%.

**Q.** With CC(C)=CCOc1ccc2c3c(c(=O)oc2c1C)CCCC3 as the compound, how does the relative growth read?
**A.** The relative growth was 97.9% (inactive).

**Q.** What about the relative growth (measured here: growth at 30 °C) of the same compound?
**A.** Its relative growth is 97.1%.

**Q.** For Cc1c(/C=C/C(=O)Oc2ccc(C#N)cc2)sc2ccccc12, which relative growth is on record?
**A.** Its relative growth is 110% (inactive).

**Q.** What about the relative growth (measured here: growth at 30 °C) of the same compound?
**A.** The relative growth was 87.3%.

**Q.** For COC(=O)c1ccc(NS(=O)(=O)c2cc(C(=O)OC)n(C)c2)cc1, which relative growth is on record?
**A.** The relative growth was 106% (inactive).

**Q.** And the relative growth (measured here: growth at 30 °C)?
**A.** The relative growth was 88%.

**Q.** Which relative growth does the source give for CC(C)n1c(CCC(=O)O)ccc1-c1ccc(F)cc1 here?
**A.** The relative growth was 126% (inactive).

**Q.** What about the relative growth (measured here: growth at 30 °C) of the same compound?
**A.** The relative growth was 97.4%.

**Q.** For Oc1c(Cl)cc(Cl)c(Cl)c1Cc1c(O)c(Cl)cc(Cl)c1Cl, which relative growth is on record?
**A.** The relative growth was -0.02% (active).

**Q.** What about the relative growth (measured here: growth at 30 °C) of the same compound?
**A.** The relative growth was -0.87%.

**Q.** Which relative growth does the source give for COc1cccc2c1OCc1sc3[nH]c(=S)[nH]c(=O)c3c1-2 here?
**A.** Its relative growth is 50.5% (inactive).

**Q.** What about the relative growth (measured here: growth at 30 °C) of the same compound?
**A.** Its relative growth is 32.4%.

**Q.** Which results are given for CC(=O)N1CC(C(=O)Nc2cccc(-c3nnc4n3CCCCC4)c2)Oc2ccccc21 (stereo unspecified)?
**A.** relative growth: 78.4% (inactive); relative growth (measured here: growth at 30 °C): 92.9%

**Q.** With Cc1cc(N2CCCCC2)nc2ccc(NC(=O)CCC(=O)N3CCC(C)CC3)cc12 as the compound, how does the relative growth read?
**A.** The relative growth was 78.9% (inactive).

**Q.** What about the relative growth (measured here: growth at 30 °C) of the same compound?
**A.** The relative growth was 78.2%.

**Q.** Which relative growth does the source give for CN(C)c1ccc(Nc2nc3ccccc3nc2NS(=O)(=O)c2cccs2)cc1 here?
**A.** The relative growth was 105% (inactive).

**Q.** What about the relative growth (measured here: growth at 30 °C) of the same compound?
**A.** The relative growth was 95.9%.

**Q.** What does the source list for COC(=O)c1ccc2c(c1)NC(=O)C(C)N2 (stereo unspecified)?
**A.** relative growth: 95.5% (inactive); relative growth (measured here: growth at 30 °C): 65.5%

**Q.** What does the source list for C=CCn1c(C)nnc1SCCN1C(=O)c2ccccc2S1(=O)=O?
**A.** relative growth: 91.3% (inactive); relative growth (measured here: growth at 30 °C): 93.1%

**Q.** For Cc1cccc(C)c1Nc1c(-c2ccccc2O)nc2ncccn12, which relative growth is on record?
**A.** Its relative growth is 99.7% (inactive).

**Q.** What about the relative growth (measured here: growth at 30 °C) of the same compound?
**A.** The relative growth was 86.4%.
